These results are taken from PubChem BioAssay (EPA / NIEHS).

Experiment [1] can be described thus: TOX21_p53_BLA_p3_viability: Viability Assessment in the Tox21 HCT-116 p53 Agonism Beta-lactamase Assay, Phase 3 (AID 2283593).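 Note: cells exposed to compound for 16 h before reading.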 In short, it runs like this: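 HCT116 cells, 4000/well, dosed 5 h after plating by pin transfer (217-fold dilution from DMSO stock) and incubated 16 h at 37C, 5% CO2. Viability read as ATP luminescence with CellTiter-Glo after 30 min at room temperature.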

Experiment [2] in a line: TOX21_p53_BLA_p4_viability: Viability Assessment in the Tox21 HCT-116 p53 Agonism Beta-lactamase Assay, Phase 4 (AID 2283597).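 Note: hits lower the luminescence signal meaning cytotoxicity.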 The essentials: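 Following a 16 h exposure at 37C, the treated HCT116 wells were first read for the FRET ratio. They were then lysed with CellTiter-Glo, and ATP luminescence was recorded after 30 min at room temperature.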
Experiment [3] concerns the target Cellular tumor antigen p53 (Homo sapiens) (UniProt P04637). Briefly: TOX21_p53_BLA_p5_ratio: Tox21 HCT-116 p53 Agonism Beta-lactamase Assay, Ratio, Phase 5 (AID 2283599). In short, it runs like this:
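HCT-116 p53-bla cells (4000/well) plated 5 h, dosed with compound (217-fold DMSO dilution) for 16 h at 37 C; CCF4-AM substrate 2 h at room temperature. Activity is the 460/530 nm emission ratio (405 nm excitation), fitted in gain-of-signal direction versus DMSO.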

A short description of experiment [4]: TOX21_p53_BLA_p5_viability: Viability Assessment in the Tox21 HCT-116 p53 Agonism Beta-lactamase Assay, Phase 5 (AID 2283600). In short, it runs like this: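 After the 460/530 nm beta-lactamase measurement, the wells received an ATP-detection luciferase reagent; signal was read 30 min later at RT. Compound treatment lasted 16 h on cells pre-incubated 5 h post-seeding.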

Experiment [5] addresses Cellular tumor antigen p53 (Homo sapiens) (UniProt P04637). Briefly: TOX21_p53_BLA_p4_ratio: Tox21 HCT-116 p53 Agonism Beta-lactamase Assay, Ratio, Phase 4 (AID 2283601). In short, it runs like this: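 HCT-116 p53 beta-lactamase reporter cells (4000/well) preincubated 5 h, then compound (217-fold dilution of DMSO stock) for 16 h at 37C. CCF4-AM substrate added 2 h at room temperature; 460/530 nm emission ratio fitted upward versus DMSO.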

For experiment [6] the target is unchanged. As to the kind of experiment: TOX21_p53_BLA_p3_ratio: Tox21 HCT-116 p53 Agonism Beta-lactamase Assay, Ratio, Phase 3 (AID 2283596). In short, it runs like this:
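HCT116 p53-bla cells (4000/well) given compound in DMSO (217-fold dilution) after 5 h, incubated 16 h at 37C. CCF4-AM substrate 2 h at room temperature; 460/530 nm emission ratio, gain fitted against DMSO.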

For experiment [7], the target named is Thyroid hormone receptor alpha (Rattus norvegicus) + Thyroid hormone receptor beta (Rattus norvegicus) (UniProt P18113+P63059). Briefly: TOX21_TR_LUC_GH3_Antagonist_Followup: Tox21 GH3 Thyroid Hormone Receptor Antagonism Luciferase Follow-Up Assay (AID 2283942). In short, it runs like this: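 Antagonist mode: GH3 cells seeded 1,500/well, compounds at 15 concentrations (92 uM to 5nM final) plus T3 at 1.0 nM final, 24 h at 37C. Luciferase read with ONE-Glo after 30 min at room temperature.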

The next experiment deals with THRA (gene 7067) (UniProt P10827). As to the kind of experiment: TOX21_TRA_COA_Antagonist_Followup_ratio: Tox21 Thyroid Hormone Receptor alpha Antagonism through Coactivator Recruitment Follow-Up Assay, Ratio (AID 2283953). In short, it runs like this: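 This follow-up to the GH3 luciferase screen checks specificity in a cell-free format. It measures SRC-2 coactivator peptide binding to TRα LBD by TR-FRET and scores loss of ratio signal relative to DMSO.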

Experiment [8] can be described thus: TOX21_TRB_BLA_Antagonist_Followup_viability: Viability Assessment in the Tox21 Thyroid Hormone Receptor beta Antagonism Beta-lactamase (BLA) Follow-Up Assay (AID 2283961). In short, it runs like this: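 ATP-based CellTiter-Glo luminescence (30 min, room temperature) run in the same wells as the TRβ-bla readout. Cells: GeneBLAzer HEK293T expressing GAL4-TRβ LBD, exposed 18 h at 37C to compounds at 11 concentrations in triplicate, stripped-serum medium.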

The target of the next experiment is THRB (gene 7068) (UniProt P10828). As to the kind of experiment: TOX21_TRB_COA_Antagonist_Followup_ratio: Tox21 Thyroid Hormone Receptor beta Antagonism through Coactivator Recruitment Follow-Up Assay, Ratio (AID 2283967). The essentials: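 Cell-free TR-FRET: GST-TRb LBD (5.0 nM) with fluorescein-SRC-2 peptide (200 nM) and Tb anti-GST antibody (2 nM), 0.10% BSA. 520:495 nm emission ratio normalized to DMSO (0%) and T3 (100%).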

Experiment [9] has as its target Retinoic acid receptor RXR-alpha (Homo sapiens) (UniProt P19793). As to the kind of experiment: TOX21_TR_RXR_BLA_Antagonist_Followup_ratio: Tox21 Thyroid Hormone Receptor beta Retinoid X Receptor alpha (RXRa) Antagonism Beta-lactamase (BLA) Follow-Up Assay, Ratio (AID 2283972). The essentials: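 After 5 h attachment at 37C, HEK293T RXRa-bla cells (2,500/well, 2% charcoal-stripped FBS, no phenol red) received compounds at 11 concentrations in triplicate for 16 h. Beta-lactamase read as 460:530 nm ratio after 2 h RT substrate loading.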

Experiment [10] can be described thus: TOX21_TR_RXR_BLA_Antagonist_Followup_viability: Viability Assessment in the Tox21 Thyroid Hormone Receptor beta Retinoid X Receptor alpha (RXRa) Antagonism Beta-lactamase (BLA) Follow-Up Assay (AID 2283979). The essentials:
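RXRa-bla HEK293T cells (2,500/well, phenol red-free DMEM, 2% charcoal-stripped FBS) were attached 5 h, then exposed to compounds at 11 concentrations in triplicate for 16 h at 37C. Viability measured by CellTiter-Glo ATP luminescence, bidirectional fitting versus DMSO.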

Structures are written as SMILES. Results filed as inconclusive are left out. Active and inactive are the calls of the source. Rule for the calls: active = hit-call score of the fitted dose curve at least 0.9, where 1 is the maximum; inconclusive = response in the unintended direction; inactive = score below 0.9.

Chain of Cellular tumor antigen p53 (Homo sapiens) (P04637 whole entry, looked up): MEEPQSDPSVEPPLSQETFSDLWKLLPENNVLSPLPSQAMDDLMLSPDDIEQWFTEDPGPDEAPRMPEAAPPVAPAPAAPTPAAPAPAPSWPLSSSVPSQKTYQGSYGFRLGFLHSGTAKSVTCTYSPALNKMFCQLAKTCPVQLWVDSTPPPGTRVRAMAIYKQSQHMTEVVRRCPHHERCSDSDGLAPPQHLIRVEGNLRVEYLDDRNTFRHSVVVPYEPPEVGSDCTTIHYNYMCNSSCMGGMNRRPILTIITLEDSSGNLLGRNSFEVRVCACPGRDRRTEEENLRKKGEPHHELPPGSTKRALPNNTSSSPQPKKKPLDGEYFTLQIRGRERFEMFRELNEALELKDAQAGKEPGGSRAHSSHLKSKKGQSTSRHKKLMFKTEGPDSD
Chain of THRA (gene 7067) (P10827 whole entry, looked up, the tested form may be a part): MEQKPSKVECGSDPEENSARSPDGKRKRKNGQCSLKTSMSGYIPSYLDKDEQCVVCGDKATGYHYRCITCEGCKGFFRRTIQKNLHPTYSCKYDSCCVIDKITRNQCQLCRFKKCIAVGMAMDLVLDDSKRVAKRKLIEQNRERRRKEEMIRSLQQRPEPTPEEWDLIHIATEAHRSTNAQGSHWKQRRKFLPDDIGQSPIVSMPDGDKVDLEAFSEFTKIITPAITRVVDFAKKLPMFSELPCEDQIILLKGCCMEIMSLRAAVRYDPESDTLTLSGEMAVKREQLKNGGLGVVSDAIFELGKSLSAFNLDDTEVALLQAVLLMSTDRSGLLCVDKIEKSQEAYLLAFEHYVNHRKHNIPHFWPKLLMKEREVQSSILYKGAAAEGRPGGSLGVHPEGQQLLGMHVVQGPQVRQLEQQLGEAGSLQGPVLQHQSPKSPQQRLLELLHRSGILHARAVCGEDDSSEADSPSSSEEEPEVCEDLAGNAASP
Chain of Retinoic acid receptor RXR-alpha (Homo sapiens) (P19793 whole entry, looked up): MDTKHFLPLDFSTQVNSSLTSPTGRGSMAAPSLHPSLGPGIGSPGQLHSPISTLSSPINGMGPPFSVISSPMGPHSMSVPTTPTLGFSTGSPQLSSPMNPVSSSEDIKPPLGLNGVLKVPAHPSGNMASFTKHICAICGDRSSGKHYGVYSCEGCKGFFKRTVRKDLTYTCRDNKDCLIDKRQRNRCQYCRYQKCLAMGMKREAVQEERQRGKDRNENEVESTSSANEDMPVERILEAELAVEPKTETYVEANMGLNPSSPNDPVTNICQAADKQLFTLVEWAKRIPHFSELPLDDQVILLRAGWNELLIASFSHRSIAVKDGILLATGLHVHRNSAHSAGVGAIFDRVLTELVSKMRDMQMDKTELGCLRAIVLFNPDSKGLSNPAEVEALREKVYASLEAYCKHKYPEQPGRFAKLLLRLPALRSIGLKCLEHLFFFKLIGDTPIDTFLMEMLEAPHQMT
Chain of THRB (gene 7068) (P10828 whole entry, looked up, the tested form may be a part): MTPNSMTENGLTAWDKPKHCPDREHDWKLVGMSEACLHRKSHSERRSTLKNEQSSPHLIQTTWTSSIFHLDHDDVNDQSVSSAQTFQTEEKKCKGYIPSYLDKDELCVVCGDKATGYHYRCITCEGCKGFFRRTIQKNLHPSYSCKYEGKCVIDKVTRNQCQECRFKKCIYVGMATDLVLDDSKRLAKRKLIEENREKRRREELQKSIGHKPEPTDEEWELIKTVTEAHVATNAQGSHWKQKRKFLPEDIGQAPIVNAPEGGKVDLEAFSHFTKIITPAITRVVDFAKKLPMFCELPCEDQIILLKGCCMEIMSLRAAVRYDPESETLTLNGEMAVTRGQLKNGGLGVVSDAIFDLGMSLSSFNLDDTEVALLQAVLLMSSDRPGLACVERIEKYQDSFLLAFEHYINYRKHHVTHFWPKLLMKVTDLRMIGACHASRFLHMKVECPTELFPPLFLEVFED

Take `CC(C)(O)CCC(C)(C)O`: the call in experiment [1], in experiment [2], in experiment [3] and in experiment [4] was inactive.

With `CN1C(C(=O)Nc2ccccn2)C(=O)c2sc(Cl)cc2S1(=O)=O` (configuration not stated), the outcome in experiment [1], in experiment [2], in experiment [3] and in experiment [5] was inactive.

For the compound `COC(=O)[C@@H](N)Cc1ccc(O)c(O)c1`, the result in [1] and in experiment [3] was inactive.

With `Cc1ccc(C(C)(C)c2ccc(C)cc2)cc1`, the call in experiment [1], in experiment [6] and in [5] was inactive.

Consider `CC(CC(=O)O)CC(C)(C)C` (configuration not stated), for which the outcome in [1], in experiment [2] and in experiment [4] was inactive.

For the compound `C=CCSSCCC`, the call in [1] and in experiment [2] was inactive.

For `CC(C)(C)N(CCO)CCO`, the compound was classed as inactive in experiment [1], in experiment [6] and in experiment [5].

With `CN1CCCC(CC2c3ccccc3Sc3ccccc32)C1` (configuration not stated), the call (in [1]; in [6]; in experiment [4]; in the experiment with THRA (gene 7067); in the experiment with THRB (gene 7068); in experiment [9]) was inactive. The compound was classed as inactive in experiment [10]. Besides, the AC50 (usually the midpoint of the concentration-response curve, whichever way the signal moves) is 15.5 µM (active) in experiment [7] and 8.56 µM (active) in [8].

Take `CC(C)Cc1ccc([C@H](C)C(=O)O)cc1`: the result in experiment [1], in experiment [2] and in experiment [4] was inactive.

Consider `CC(=O)Nc1ccc(S(=O)(=O)Nc2cc(C)on2)cc1`, for which the result in [1], in [3] and in experiment [4] was inactive.

Consider `CC(C)(CCl)c1ccccc1`, for which the call in [1], in experiment [2], in experiment [3], in experiment [4] and in experiment [5] was inactive.

Take `NC(CO)C(=O)NNCc1ccc(O)c(O)c1O` (configuration not stated): the result in experiment [1], in [3], in experiment [4] and in [5] was inactive.

`Nc1ncnc2c1ncn2CCOCP(=O)(O)O`: the compound was called inactive in experiment [1], in experiment [4] and in [5].

As to `CC(C)(C)C(=O)OCOP(=O)(COCCn1cnc2c(N)ncnc21)OCOC(=O)C(C)(C)C`, the outcome in experiment [6] was inactive.

In the case of `CCN(CC)CCOc1ccccc1C(=O)CCc1ccccc1`, the result in [6] and in experiment [2] was inactive.

Consider `CCN(CC)CCNC(=O)c1cc(S(C)(=O)=O)ccc1OC`, for which the result in [6], in experiment [2], in experiment [3], in experiment [4] and in [5] was inactive.

As to `c1ccc2cnncc2c1`, the result in [1], in experiment [3] and in experiment [5] was inactive.

Take `CCC(O)c1ccccc1` (configuration not stated): the outcome in experiment [1], in experiment [4] and in [5] was inactive.

Regarding `CC/C(=C(/CC)c1ccc(OP(=O)(O)O)cc1)c1ccc(OP(=O)(O)O)cc1`, the outcome in experiment [1], in [3] and in experiment [5] was inactive.

Regarding `N=C(N)c1ccc(C=Cc2ccc(C(=N)N)cc2O)cc1`, the result in experiment [6], in [2], in experiment [3] and in [4] was inactive.

Consider `OC1CCCc2ccccc21` (configuration not stated), for which the compound was classed as inactive in [1], in [4] and in experiment [5].
